Experimental data published in PubChem BioAssay (Tox21).
Values joined by “and” are separate entries in the source; they are usually repeats but may differ in a detail not shown here. Equal entries are not always repeated. Results filed as inconclusive are left out. A call without a number means that no potency is given here. Some structures have more than one record in an assay (separate samples or runs), and their calls can disagree. Active and inactive are the calls of the source. Unless noted, calls follow the shape of the dose curve; as a rule, active = well fitted curve in the direction sought with a large enough effect in the repeat runs; inconclusive = weak or mixed curves; inactive = no such curve, though single readings can be large; an effect the other way counts as inactive or inconclusive.

Columns and labels:
[1] = qHTS assay to identify small molecule antagonists of the estrogen receptor beta (ER-beta) signaling pathway - cell viability counter screen (AID 1259382);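 also: HEK293T cells carrying ER-beta-UAS-bla reporter stimulated with estradiol; series mostly up to about 92 µM; nearly all actives have a fitted effect of over 55% in size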
Procedure, shortened: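 Cells: ER-beta-UAS-bla HEK293T, 2,000/well, 2% CS-FBS, 6 hr settle. Cpd + E2 (1nM final), 16 hr, 37C/5% CO2. Bla FRET substrate 2 hr RT, then CellTiter-Glo 30 min RT, luminescence.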

[2] = target: Estrogen receptor (Homo sapiens) (UniProt P03372); test: qHTS assay to identify small molecule agonists of the estrogen receptor alpha (ER-alpha) signaling pathway in the presence of an antagonist (AID 1259383; calls by dose curve; also: nearly all actives have a fitted effect of over 15% in size; also: potency is read from the fitted curve at half-maximal effect; as to activation: top concentration of the series differs between compounds)
Chain of Estrogen receptor (Homo sapiens) (P03372 whole entry, looked up): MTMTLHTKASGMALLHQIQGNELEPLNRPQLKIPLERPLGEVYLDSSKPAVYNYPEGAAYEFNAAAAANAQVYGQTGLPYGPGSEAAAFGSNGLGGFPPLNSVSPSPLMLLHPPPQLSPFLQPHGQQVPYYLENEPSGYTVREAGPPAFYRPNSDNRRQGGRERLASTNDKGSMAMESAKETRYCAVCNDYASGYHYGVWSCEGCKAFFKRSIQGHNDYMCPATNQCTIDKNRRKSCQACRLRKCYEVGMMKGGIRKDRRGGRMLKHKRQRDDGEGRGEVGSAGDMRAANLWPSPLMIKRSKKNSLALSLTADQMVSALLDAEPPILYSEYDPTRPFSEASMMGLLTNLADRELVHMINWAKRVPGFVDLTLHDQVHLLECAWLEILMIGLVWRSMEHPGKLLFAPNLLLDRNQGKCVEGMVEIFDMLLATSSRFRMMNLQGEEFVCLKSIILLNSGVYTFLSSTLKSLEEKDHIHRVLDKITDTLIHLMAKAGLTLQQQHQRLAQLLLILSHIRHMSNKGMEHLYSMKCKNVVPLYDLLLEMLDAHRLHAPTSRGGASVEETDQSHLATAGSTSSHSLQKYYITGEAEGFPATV
Procedure, shortened: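 VM7Luc4E2, endog. ER-alpha + 4×ERE-luc; charcoal-stripped FBS, phenol red-free, 5 d; 24hr plating; +10.0nM ICI-182,780 (final); cpds 15 conc, 22hr, 37C/5% CO2; ONE-Glo luminescence.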

[3] = qHTS assay to identify small molecule agonists or antagonists of the thyroid stimulating hormone receptor (TSHR) signaling pathway - wild type cell line counter screen (AID 1259384; calls by dose curve)
Procedure, shortened: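 Wild-type Hek293 cells, 800/well, 18 h at 37C, then compound with Ro20-1724 for 30 min RT. cAMP by HTRF (cAMP-d2/anti-cAMP cryptate), 1 h RT, fluorescence read. 15 concentrations, triplicates.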

[4] = target: Thyrotropin receptor (Homo sapiens) (UniProt P16473); test: qHTS assay to identify small molecule antagonists of the thyroid stimulating hormone receptor (TSHR) signaling pathway (AID 1259385; calls by dose curve; also: nearly all actives have a fitted effect of over 20% in size)
Chain of Thyrotropin receptor (Homo sapiens) (P16473 whole entry, looked up): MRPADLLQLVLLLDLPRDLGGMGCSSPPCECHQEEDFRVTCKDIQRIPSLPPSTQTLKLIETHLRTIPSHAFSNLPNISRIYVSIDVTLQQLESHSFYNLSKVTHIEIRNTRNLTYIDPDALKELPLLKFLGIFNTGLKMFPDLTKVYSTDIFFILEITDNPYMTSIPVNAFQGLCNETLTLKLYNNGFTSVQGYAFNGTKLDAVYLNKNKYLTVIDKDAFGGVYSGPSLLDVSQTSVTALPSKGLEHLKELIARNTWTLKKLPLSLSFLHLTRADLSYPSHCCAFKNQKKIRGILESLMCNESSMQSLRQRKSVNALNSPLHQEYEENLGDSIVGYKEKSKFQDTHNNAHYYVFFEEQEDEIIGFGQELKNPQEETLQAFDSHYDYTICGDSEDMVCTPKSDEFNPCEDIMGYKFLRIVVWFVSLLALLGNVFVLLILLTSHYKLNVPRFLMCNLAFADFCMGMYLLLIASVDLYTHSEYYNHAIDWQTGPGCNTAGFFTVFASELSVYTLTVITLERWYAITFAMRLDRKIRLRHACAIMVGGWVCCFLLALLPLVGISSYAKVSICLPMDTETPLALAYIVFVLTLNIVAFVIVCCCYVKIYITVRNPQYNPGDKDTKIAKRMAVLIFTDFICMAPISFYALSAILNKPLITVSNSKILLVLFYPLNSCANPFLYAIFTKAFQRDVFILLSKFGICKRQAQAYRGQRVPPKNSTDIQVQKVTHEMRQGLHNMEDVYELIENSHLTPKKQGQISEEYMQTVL
Procedure, shortened: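 TSHR-HEK293 cells (800/well) plated 18 h, then compounds with Ro20-1724 and TSH at 1.5 ng/mL final, 30 min at room temperature. cAMP quantified by HTRF (cAMP-d2/anti-cAMP-cryptate, 1 h); 15 concentrations in triplicate.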

[5] = qHTS assay to identify small molecule agonists of the estrogen receptor alpha (ER-alpha) signaling pathway in the presence of an antagonist - cell viability counter screen (AID 1259386);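 also: series mostly up to about 92 µM; cells exposed to compounds for 22 h at 37 °C before the viability read; nearly all actives have a fitted effect of over 30% in size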
Procedure, shortened: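 VM7Luc4E2, stripped-serum pre-culture 5 d; 24hr plating; +ICI-182,780 10.0nM final; cpds 15 conc, 22hr, 37C/5% CO2; CellTiter-Fluor added at 21hr, fluorescence 1hr later.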

[6] = target: Progesterone receptor (Homo sapiens) (UniProt P06401); test: qHTS assay to identify small molecule antagonists of the progesterone receptor (PR) signaling pathway (AID 1346795; active = well fitted inhibition curve with a large enough effect in the signal ratio in the repeat runs, not every such curve was filed as active; the % refers to the signal ratio; also: potency is read from the fitted curve at half-maximal effect)
Chain of Progesterone receptor (Homo sapiens) (P06401 whole entry, looked up): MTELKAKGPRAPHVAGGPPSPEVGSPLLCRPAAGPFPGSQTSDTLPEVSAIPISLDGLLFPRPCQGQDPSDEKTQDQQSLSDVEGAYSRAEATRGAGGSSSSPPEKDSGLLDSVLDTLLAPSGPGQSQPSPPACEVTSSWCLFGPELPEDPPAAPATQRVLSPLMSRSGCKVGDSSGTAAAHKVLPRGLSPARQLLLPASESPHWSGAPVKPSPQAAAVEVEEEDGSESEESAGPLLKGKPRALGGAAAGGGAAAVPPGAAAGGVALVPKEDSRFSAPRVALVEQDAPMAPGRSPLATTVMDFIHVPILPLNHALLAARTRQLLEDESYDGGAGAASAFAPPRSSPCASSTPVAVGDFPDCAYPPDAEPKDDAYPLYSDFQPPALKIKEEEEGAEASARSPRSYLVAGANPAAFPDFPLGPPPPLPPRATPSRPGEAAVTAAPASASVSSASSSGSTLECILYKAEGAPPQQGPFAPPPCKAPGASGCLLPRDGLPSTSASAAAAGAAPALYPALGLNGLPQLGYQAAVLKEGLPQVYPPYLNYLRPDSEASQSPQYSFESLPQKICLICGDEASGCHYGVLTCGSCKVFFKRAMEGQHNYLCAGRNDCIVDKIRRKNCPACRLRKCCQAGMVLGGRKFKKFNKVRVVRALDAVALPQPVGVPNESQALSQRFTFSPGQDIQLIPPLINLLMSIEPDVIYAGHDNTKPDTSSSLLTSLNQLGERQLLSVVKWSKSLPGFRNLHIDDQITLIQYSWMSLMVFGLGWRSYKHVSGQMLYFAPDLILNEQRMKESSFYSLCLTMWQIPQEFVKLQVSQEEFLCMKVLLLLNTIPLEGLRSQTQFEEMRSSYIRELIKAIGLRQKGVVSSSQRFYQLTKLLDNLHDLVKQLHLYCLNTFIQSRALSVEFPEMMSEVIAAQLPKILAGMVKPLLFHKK
Procedure, shortened: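 Antagonist mode: compounds tested against 1 nM (final) promegestone stimulation in HEK293T cells expressing PR-UAS-bla reporter, 16 hr at 37C, 5% CO2; beta-lactamase activity detected via B/G FRET substrate after 2 hr at room temperature.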

[7] = qHTS assay to identify small molecule antagonists of the progesterone receptor (PR) signaling pathway - cell viability counter screen (AID 1346798); also: series mostly up to about 92 µM; nearly all actives have a fitted effect of over 50% in size
Procedure, shortened: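 Counter screen for cytotoxicity: viability of PR-UAS-bla HEK293T cells was measured with CellTiter-Glo luminescence following 16 hr compound exposure in the presence of R5020.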

[8] = qHTS assay to identify small molecule agonists of the progesterone receptor (PR) signaling pathway - cell viability counter screen (AID 1346799; calls by dose curve; also: nearly all actives have a fitted effect of over 45% in size; also: potency is read from the fitted curve at half-maximal effect)
Procedure, shortened: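 Cells (PR-UAS-bla HEK293T) are plated at 3,000/well in 2% charcoal-stripped FBS medium, rested 6 hr, dosed and incubated 16 hr at 37C. CellTiter-Glo is then added and luminescence measured after 30 min at room temperature.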

[9] = qHTS assay to identify small molecule antagonists of the TGF-beta/Smad signaling pathway - cell viability counter screen (AID 1346824); also: nearly all actives have a fitted effect of over 50% in size
Procedure, shortened: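 SBE-bla HEK 293T cells, incubated overnight, then compound plus 0.25 ng/mL TGF-beta1 (stock added) for 5 hr at 37 C. Viability was read in the same wells by CellTiter-Glo luminescence after 30 min at room temperature.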

[10] = target: Progesterone receptor (Homo sapiens) (UniProt P06401); test: qHTS assay to identify small molecule agonists of the progesterone receptor (PR) signaling pathway (AID 1346784; calls by dose curve; also: nearly all actives have a fitted effect of over 30% in size; also: potency is read from the fitted curve at half-maximal effect)
Procedure, shortened: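 Cells (PR-UAS-bla HEK 293T, GripTite) were plated in assay medium containing 2% charcoal-stripped FBS and incubated 6 hr. Test compounds in DMSO were added for 16 hr at 37C. FRET substrate was then loaded for 2 hr at room temperature before fluorescence reading.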

Row | SMILES | Potency [1] | Potency [2] | outcome [3] | Potency [4] | Potency [5] | Potency [6] | Potency [7] | Potency [8] | Potency [9] | Potency [10] | activity change, negative = cytotoxicity [1] | activation [2] | activation [10] | activity change, negative = inhibition [6] | activity change, negative = cytotoxicity [7]
1 | C=C(C)C(=O)Nc1ccc(Cl)c(Cl)c1 | inactive | inactive | inactive | inactive | inactive | 24.6 µM (active) and 48.4 µM (active) | inactive | inactive | inactive | – | – | – | – | – | –
2 | c1c[nH]cn1 | inactive | inactive | – | – | inactive | inactive | inactive | inactive | inactive | inactive | – | – | – | – | –
3 | O=C(CC(C(=O)OC1CCCCC1)S(=O)(=O)O)OC1CCCCC1 (stereo not given) | inactive | – | inactive | inactive | inactive | inactive | inactive | inactive | inactive | inactive | – | – | – | – | –
4 | OCCOCCN1CCN(C2=Nc3ccccc3Sc3ccccc32)CC1 | inactive | – | inactive | inactive | inactive | inactive | inactive | inactive | inactive | inactive | – | – | – | – | –
5 | CCN(CC)CCCC(C)Nc1ccnc2cc(Cl)ccc12 (stereo not given) | – | – | – | – | – | – | – | – | – | 119 nM (active) | -20.4% [at 8.39 µM] (inactive) and -8.86% [at 19 µM] (inactive) | -0.124% [at 8.39 µM] (inactive) and -1.51% [at 19 µM] (inactive) | -0.551% [at 19 µM] (inactive) | 0.105% [at 8.39 µM] (inactive) and 2.39% [at 18.9 µM] (inactive) | 3.8% [at 8.39 µM] (inactive)
6 | C=CCNC(N)=S | inactive | – | inactive | inactive | inactive | inactive | inactive | 21.2 µM (active) and inactive | inactive | inactive | – | – | – | – | –
7 | CCCCCCCCCCCCS | inactive | inactive | inactive | inactive | inactive | inactive | inactive | inactive | inactive | – | – | – | – | – | –
8 | C=C(C)C(=O)OCCOCCOCCOC(=O)C(=C)C | inactive | – | inactive | inactive | inactive | inactive | inactive | inactive | inactive | inactive | – | – | – | – | –
9 | Cc1cccc(O)c1 | inactive | inactive | – | – | inactive | inactive | inactive | inactive | inactive | inactive | – | – | – | – | –
10 | c1ccc(OCCOc2ccccc2)cc1 | inactive | inactive | inactive | inactive | inactive | inactive | inactive | inactive | inactive | – | – | – | – | – | –
11 | O=C(O)CCCC[C@@H]1SC[C@@H]2NC(=O)N[C@@H]21 | inactive | inactive | inactive | inactive | inactive | – | inactive | inactive | inactive | – | – | – | – | – | –
12 | CCCCC(CC)COC(=O)CS (stereo not given) | inactive | – | inactive | inactive | inactive | inactive | inactive | inactive | inactive | inactive | – | – | – | – | –
13 | CC(c1cc2ccccc2s1)N(O)C(N)=O (stereo not given) | inactive | inactive | – | – | inactive | inactive | inactive | inactive | inactive | inactive | – | – | – | – | –
14 | CCCCCCCCCCCCc1ccccc1 | inactive | – | inactive | inactive | inactive | inactive | inactive | inactive | inactive | inactive | – | – | – | – | –
15 | CC(=O)CC(=O)Nc1ccccc1 | inactive | – | inactive | inactive | inactive | inactive | inactive | inactive | inactive | inactive | – | – | – | – | –
16 | O=C1CCC(N2C(=O)c3ccccc3C2=O)C(=O)N1 (stereo not given) | inactive | – | inactive | inactive | inactive | inactive | inactive | inactive | inactive | inactive | – | – | – | – | –
17 | COS(C)(=O)=O | inactive | inactive | inactive | inactive | inactive | – | inactive | inactive | inactive | – | – | – | – | – | –
18 | OC[C@H]1O[C@@](CO)(O[C@H]2O[C@H](CO)[C@@H](O)[C@H](O)[C@H]2O)[C@@H](O)[C@@H]1O | inactive | inactive | – | – | inactive | inactive | inactive | inactive | inactive | inactive | – | – | – | – | –
19 | Fc1ccc(Br)cc1 | inactive | 61.8 µM (active) and inactive | inactive | inactive | inactive | inactive | inactive | inactive | inactive | – | – | – | – | – | –
20 | CC(=O)OCC(=O)[C@@]12N=C(C)O[C@@H]1C[C@H]1[C@@H]3CCC4=CC(=O)C=C[C@]4(C)[C@H]3[C@@H](O)C[C@@]12C | inactive | inactive | inactive | inactive | inactive | inactive | inactive | inactive | inactive | – | – | – | – | – | –
21 | C/C=C1/CC2C=CC1C2 (stereo not given) | inactive | inactive | – | – | inactive | inactive | inactive | inactive | inactive | inactive | – | – | – | – | –
22 | CCCCCCOCCO | inactive | inactive | – | – | inactive | inactive | inactive | inactive | inactive | – | – | – | – | – | –
23 | CCC(O)OC(O)CC (stereo not given) | inactive | inactive | inactive | inactive | inactive | inactive | inactive | inactive | inactive | – | – | – | – | – | –
